PubChem BioAssay (NCATS)
Records with an inconclusive call do not appear. A call without a number means that no potency is given here. Activity calls are given as the source filed them. Calls come from the whole dose curve; as a rule, active = well fitted inhibition curve with a large enough effect; inconclusive = small, poorly fitted or top-dose-only effect; inactive = flat fitted curve, though single readings scatter.

Biological target: Luciferin 4-monooxygenase (Photinus pyralis) (UniProt P08659)
Sequence (P08659 whole entry, looked up): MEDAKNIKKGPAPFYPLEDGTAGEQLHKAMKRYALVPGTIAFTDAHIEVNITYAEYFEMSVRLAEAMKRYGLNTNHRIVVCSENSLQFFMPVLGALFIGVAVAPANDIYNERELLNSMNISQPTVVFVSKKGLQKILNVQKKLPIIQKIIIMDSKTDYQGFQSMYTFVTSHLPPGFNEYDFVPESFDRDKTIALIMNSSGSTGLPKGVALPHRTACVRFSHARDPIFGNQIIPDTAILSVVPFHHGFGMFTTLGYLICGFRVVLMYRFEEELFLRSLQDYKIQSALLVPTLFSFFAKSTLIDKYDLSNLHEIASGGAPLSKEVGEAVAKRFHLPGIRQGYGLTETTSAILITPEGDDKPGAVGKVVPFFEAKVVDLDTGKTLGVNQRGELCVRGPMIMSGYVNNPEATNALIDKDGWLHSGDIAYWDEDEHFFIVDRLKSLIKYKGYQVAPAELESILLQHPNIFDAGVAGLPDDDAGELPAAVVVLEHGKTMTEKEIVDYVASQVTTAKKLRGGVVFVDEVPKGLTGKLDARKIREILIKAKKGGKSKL
Assay: Biochemical firefly luciferase enzyme assay for NPC (AID 624030);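 note: purified P. pyralis luciferase at 10 nM with luciferin and ATP substrate; nearly all actives have a fitted effect of over 70% in size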
Details: purified P. pyralis luciferase, luminescence, 5 min; series mostly up to 58.6 µM
Outline: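 Purified P. pyralis luciferase at 10 nM in 50 mM Tris Acetate (final), luminescence read within 5 minutes of enzyme addition to compounds. Activity normalised to PTC124 versus DMSO; concentration-response curves classed by r2, magnitude and activity.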

Compound	Potency
CCCCCCNC(=O)n1cc(F)c(=O)[nH]c1=O	inactive
CCCOc1ccc(C(=O)OCCN(CC)CC)cc1N	inactive
COCCCOc1cc(C[C@@H](C[C@H](N)[C@@H](O)C[C@H](C(=O)NCC(C)(C)C(N)=O)C(C)C)C(C)C)ccc1OC	inactive
CN(C)CCc1c[nH]c2ccc(CS(=O)(=O)N3CCCC3)cc12	inactive
COc1cc(NCc2ccc3nc(N)nc(N)c3c2C)cc(OC)c1OC	inactive
O[C@@H](CNC[C@H](O)[C@H]1CCc2cc(F)ccc2O1)[C@@H]1CCc2cc(F)ccc2O1	inactive
CN1CCCC(n2nc(Cc3ccc(Cl)cc3)c3ccccc3c2=O)CC1 (stereo not given)	inactive
CCc1c2c(nc3ccc(OC(=O)N4CCC(N5CCCCC5)CC4)cc13)-c1cc3c(c(=O)n1C2)COC(=O)[C@]3(O)CC	inactive
CC1=CC(=O)c2ccccc2C1=O	inactive
CCCc1cc(C(N)=S)ccn1	inactive
Cc1cccc(Nc2ccncc2S(=O)(=O)NC(=O)NC(C)C)c1	inactive
CNS(=O)(=O)CCc1ccc2[nH]cc(C3CCN(C)CC3)c2c1	inactive
CCCCc1oc2ccc(NS(C)(=O)=O)cc2c1C(=O)c1ccc(OCCCN(CCCC)CCCC)cc1	inactive
CCn1cc(C(=O)O)c(=O)c2cc(F)c(N3CCN(C)CC3)cc21	inactive
COc1cc2c(Nc3ccc(Br)cc3F)ncnc2cc1OCC1CCN(C)CC1	inactive
